Results as given in PubChem BioAssay (NCI).
About 79,000 compounds went through this panel and 15% of them were active in at least one assay; those are over-represented in the sample as a whole. Calls of active or inactive are those of the source. No stated cut-off is given here; in the data, active means growth inhibition above about 70%; inactive means the rest.

Assays:
[1] = NCI Yeast Anticancer Drug Screen. Data for the wt1 strain (AID 149);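 further: 0% = growth of vehicle-treated wt1 cultures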; conditions: S. cerevisiae wt1 strain (SPY 50644) growth inhibition, stronger effect = higher value
How it was run: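 Using yeast strain wt1, compound-induced growth inhibition was determined against vehicle-treated cultures.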

[2] = NCI Yeast Anticancer Drug Screen. Data for the rad50EPP+ strain (AID 151);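 further: 0% = growth of vehicle-treated control cultures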; conditions: S. cerevisiae rad50 mutant strain, stronger effect = higher value
How it was run: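 Read-out is yeast growth inhibition relative to vehicle; cells used were the rad50EPP+ strain.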

[3] = NCI Yeast Anticancer Drug Screen. Data for the mgt1 strain (AID 153); conditions: S. cerevisiae mgt1 mutant growth inhibition, stronger effect = higher value
How it was run: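 Measured: inhibition of mgt1 yeast growth by compound, normalized to vehicle-treated cultures.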

[4] = NCI Yeast Anticancer Drug Screen. Data for the rad50 strain (AID 155);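 further: 0% = growth of vehicle-only cultures of the same strain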; conditions: S. cerevisiae rad50 strain growth inhibition, stronger effect = higher value
How it was run: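 Relative growth inhibition (compound vs vehicle) was measured in yeast with a defined repair-gene alteration.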

[5] = NCI Yeast Anticancer Drug Screen. Data for the mec2-1 strain (AID 157); conditions: S. cerevisiae mec2-1 strain, stronger effect = higher value
How it was run: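 Using mec2-1 yeast: add compound, measure growth, express inhibition versus vehicle-treated cultures.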

[6] = NCI Yeast Anticancer Drug Screen. Data for the sgs1 mgt1 strain (AID 161);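 further: 0% = growth of cultures given vehicle only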; conditions: S. cerevisiae sgs1 mgt1 strain, stronger effect = higher value
How it was run: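 Percent growth inhibition was derived by comparing compound-exposed mutant yeast with vehicle-exposed cultures. The strain carries alterations in DNA damage repair.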

[7] = NCI Yeast Anticancer Drug Screen. Data for the CLN2oe strain (AID 163);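 further: 0% = growth of vehicle-only control cultures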; conditions: S. cerevisiae CLN2oe strain, stronger effect = higher value
How it was run: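 Whole-cell yeast growth assay. A strain engineered for altered cell-cycle control received compound, and inhibition relative to vehicle-treated cultures was recorded.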

[8] = NCI Yeast Anticancer Drug Screen. Data for the cln2 rad14 strain (AID 165);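 further: 0% = growth equal to vehicle treated cultures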; conditions: S. cerevisiae cln2 rad14 strain, stronger effect = higher value
How it was run: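 Yeast strain cln2 rad14, bearing defects in cell cycle control and DNA repair, serves as the test system; values reflect growth inhibition compared with vehicle.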

[9] = NCI Yeast Anticancer Drug Screen. Data for the bub3 strain (AID 167); conditions: S. cerevisiae bub3 mutant strain, stronger effect = higher value
How it was run: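 Screening used yeast with an engineered genetic alteration affecting cell cycle control. Compound-exposed cultures were compared with vehicle cultures, and reduced growth was taken as inhibition.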

[10] = NCI Yeast Anticancer Drug Screen. Data for the wt2 strain (AID 169);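 further: 0% = growth of vehicle-treated yeast cultures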; conditions: S. cerevisiae wt2 strain growth inhibition, stronger effect = higher value
How it was run: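 Treated yeast vs. vehicle-treated yeast: growth inhibition determined.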

[11] = NCI Yeast Anticancer Drug Screen. Data for the mlh1 strain (AID 171);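 further: 0% = growth of vehicle-treated control cultures of the same strain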; conditions: S. cerevisiae mlh1 strain growth inhibition, stronger effect = higher value
How it was run: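 A yeast strain with a defined genetic lesion serves as the test organism. Cultures receive compound or vehicle, and growth is measured.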

[12] = NCI Yeast Anticancer Drug Screen. Data for the sgs1 strain (AID 173);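 further: 0% = growth of vehicle-only control cultures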; conditions: S. cerevisiae sgs1 mutant, stronger effect = higher value
How it was run: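 A genetically defined yeast mutant is incubated with the test compound, and its growth is compared to that of the same strain given vehicle.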

[13] = NCI Yeast Anticancer Drug Screen. Data for the mlh1 rad18 strain (AID 175); conditions: S. cerevisiae mlh1 rad18 strain growth inhibition, stronger effect = higher value
How it was run: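 Steps: expose repair-defective yeast to compound; measure growth; express inhibition against vehicle-treated controls.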

[14] = NCI Yeast Anticancer Drug Screen. Data for the rad18 strain (AID 177); conditions: S. cerevisiae rad18 mutant growth inhibition, stronger effect = higher value
How it was run: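 Measured value is growth inhibition of a yeast strain bearing a DNA repair alteration, referenced to vehicle-treated cells.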

[15] = NCI Yeast Anticancer Drug Screen. Data for the rad14 strain (AID 159);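 further: 0% = growth of vehicle-treated control cultures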; conditions: S. cerevisiae rad14 strain growth inhibition, stronger effect = higher value
How it was run: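 Screen for anticancer potential: a yeast strain altered in DNA damage repair is grown with compound, and reduced growth is quantified against vehicle controls.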

[16] = at 5.0 µM (retest, dose inferred, filed as 0.5)
[17] = at 50.0 µM (retest, dose inferred, filed as 5.0)

Measured: growth inhibition

C#CCCCc1ccccc1
active: [3]; at 100.0 µM 91% | [5]; at 100.0 µM 98% | [7]; at 100.0 µM 73% | [9]; [17] 79% | [9]; at 100.0 µM 97% | [11]; at 100.0 µM 98% | [12]; at 100.0 µM 89% | [13]; [17] 70%
inactive: [1]; at 1.2 µM -29% | [1]; at 3.7 µM -24% | [1]; at 11.0 µM -28% | [1]; at 33.0 µM -9% | [1]; at 100.0 µM 57% | [2]; at 1.2 µM -65% | [2]; at 3.7 µM -72% | [2]; at 11.0 µM -55% | [2]; at 33.0 µM 23% | [2]; at 100.0 µM 67% | [3]; at 1.2 µM -19% | [3]; at 3.7 µM -14% | [3]; at 11.0 µM -7% | [3]; at 33.0 µM 16% | [4]; at 1.2 µM -48% | [4]; at 3.7 µM -45% | [4]; [16] -13% | [4]; at 11.0 µM -36% | [4]; at 33.0 µM -24% | [4]; [17] 37% | [4]; at 50.0 µM 24.1% | [4]; at 100.0 µM 65% | [5]; at 1.2 µM -21% | [5]; at 3.7 µM -12% | [5]; [16] -13% | [5]; at 11.0 µM -41% | [5]; at 33.0 µM 31% | [5]; [17] 18% | [5]; at 50.0 µM 47.4% | [6]; [16] -9% | [6]; [17] 15% | [6]; at 50.0 µM 63.6% | [7]; at 1.2 µM -7% | [7]; at 3.7 µM -5% | [7]; at 11.0 µM 4% | [7]; at 33.0 µM 2% | [8]; [16] 17% | [8]; [17] 37% | [8]; at 50.0 µM 18.1% | [9]; at 1.2 µM -31% | [9]; at 3.7 µM -33% | [9]; [16] 0% | [9]; at 11.0 µM -25% | [9]; at 33.0 µM 2% | [9]; at 50.0 µM 39.9% | [10]; at 1.2 µM -52% | [10]; at 3.7 µM -55% | [10]; at 11.0 µM -54% | [10]; at 33.0 µM -31% | [10]; at 100.0 µM 14% | [11]; at 1.2 µM -20% | [11]; at 3.7 µM -22% | [11]; at 11.0 µM -26% | [11]; at 33.0 µM 19% | [12]; at 1.2 µM -48% | [12]; at 3.7 µM -61% | [12]; at 11.0 µM -56% | [12]; at 33.0 µM -12% | [13]; [16] 15% | [13]; at 50.0 µM 26.7% | [14]; at 1.2 µM -56% | [14]; at 3.7 µM -49% | [14]; at 11.0 µM -58% | [14]; at 33.0 µM -28% | [14]; at 100.0 µM 65%

CCOC(=O)c1cnc2cc(C(F)(F)F)ccc2c1N=[N+]=[N-]
active: [2]; at 100.0 µM 82% | [3]; at 100.0 µM 92% | [4]; at 100.0 µM 83% | [5]; at 100.0 µM 90% | [15]; at 100.0 µM 93% | [7]; at 100.0 µM 87% | [9]; at 100.0 µM 74% | [11]; at 100.0 µM 87% | [12]; at 33.0 µM 75% | [12]; at 100.0 µM 94% | [14]; at 100.0 µM 88%
inactive: [2]; at 1.2 µM 6% | [2]; at 3.7 µM 13% | [2]; at 11.0 µM 26% | [2]; at 33.0 µM 54% | [3]; at 1.2 µM 4% | [3]; at 3.7 µM 6% | [3]; at 11.0 µM 22% | [3]; at 33.0 µM 66% | [4]; at 1.2 µM 8% | [4]; at 3.7 µM 25% | [4]; [16] 7% | [4]; at 11.0 µM 23% | [4]; at 33.0 µM 50% | [4]; [17] 20% | [4]; at 50.0 µM 44.4% | [5]; at 1.2 µM 14% | [5]; at 3.7 µM 12% | [5]; [16] -3% | [5]; at 11.0 µM 22% | [5]; at 33.0 µM 56% | [5]; [17] 4% | [5]; at 50.0 µM 20.2% | [15]; at 1.2 µM 7% | [15]; at 3.7 µM 3% | [15]; at 11.0 µM 12% | [15]; at 33.0 µM 49% | [6]; [16] -1% | [6]; [17] -3% | [6]; at 50.0 µM 43.4% | [7]; at 1.2 µM 11% | [7]; at 3.7 µM 12% | [7]; at 11.0 µM 18% | [7]; at 33.0 µM 64% | [8]; [16] -4% | [8]; [17] 1% | [8]; at 50.0 µM 25.1% | [9]; at 1.2 µM 11% | [9]; at 3.7 µM 7% | [9]; [16] -17% | [9]; at 11.0 µM 14% | [9]; at 33.0 µM 46% | [9]; [17] 48% | [9]; at 50.0 µM -3.4% | [11]; at 1.2 µM 7% | [11]; at 3.7 µM 6% | [11]; at 11.0 µM 15% | [11]; at 33.0 µM 51% | [12]; at 1.2 µM 10% | [12]; at 3.7 µM 12% | [12]; at 11.0 µM 25% | [13]; [16] -4% | [13]; [17] 12% | [13]; at 50.0 µM 59.9% | [14]; at 1.2 µM 15% | [14]; at 3.7 µM 22% | [14]; at 11.0 µM 33% | [14]; at 33.0 µM 58%
